We go through 62 compounds from PubChem BioAssay AID1942 (Johns Hopkins Ion Channel Center, 2009).

Each structure is given as a SMILES string. Out of some 2,400 compounds screened, about 580 (24%) were called active. These entries were drawn from the full list. A number with no mark means an inactive call.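 Rule for the calls: active = activity change at or above the mean plus 3 SD of buffer wells without dofetilide, per plate; inactive = the rest.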

Chain of Potassium voltage-gated channel subfamily KQT member 2 (Rattus norvegicus) (O88943 whole entry, looked up): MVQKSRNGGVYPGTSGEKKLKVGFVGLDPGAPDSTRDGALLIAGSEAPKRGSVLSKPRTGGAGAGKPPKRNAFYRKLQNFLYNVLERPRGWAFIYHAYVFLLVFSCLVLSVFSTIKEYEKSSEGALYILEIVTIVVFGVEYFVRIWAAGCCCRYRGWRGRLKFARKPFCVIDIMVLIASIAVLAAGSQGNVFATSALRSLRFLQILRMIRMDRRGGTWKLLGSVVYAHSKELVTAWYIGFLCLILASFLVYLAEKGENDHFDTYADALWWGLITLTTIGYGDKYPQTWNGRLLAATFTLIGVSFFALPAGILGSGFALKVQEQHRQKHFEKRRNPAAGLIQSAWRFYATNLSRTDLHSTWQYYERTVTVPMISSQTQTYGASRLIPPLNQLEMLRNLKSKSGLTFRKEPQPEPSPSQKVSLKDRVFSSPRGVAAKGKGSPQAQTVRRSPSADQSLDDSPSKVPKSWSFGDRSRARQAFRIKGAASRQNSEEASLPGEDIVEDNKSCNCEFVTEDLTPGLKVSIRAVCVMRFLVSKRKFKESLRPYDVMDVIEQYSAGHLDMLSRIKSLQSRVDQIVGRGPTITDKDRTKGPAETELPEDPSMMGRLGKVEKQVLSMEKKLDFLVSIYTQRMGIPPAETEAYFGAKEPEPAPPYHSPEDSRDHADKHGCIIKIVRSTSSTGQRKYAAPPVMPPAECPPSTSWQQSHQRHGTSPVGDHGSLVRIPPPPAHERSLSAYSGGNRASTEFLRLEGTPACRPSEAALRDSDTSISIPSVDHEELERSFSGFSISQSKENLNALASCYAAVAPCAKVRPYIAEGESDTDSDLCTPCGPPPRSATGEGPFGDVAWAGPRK

This assay concerns the target Potassium voltage-gated channel subfamily KQT member 2 (Rattus norvegicus) (UniProt O88943). As to the kind of experiment: KCNQ2 potentiation in CHO cells – cell-based, FluxOR thallium flux, counter-screen for hERG block protector project, confirmation (AID 1942).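 Note: normalized value minus buffer-control mean plus three SD of buffer wells.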 As to conditions: FluxOR thallium flux fluorescence, at 10 µM, active compounds read high.
For `CC1Cc2cc(S(=O)(=O)NCc3ccccc3)ccc2N1C(=O)C1CCC1` (configuration not stated), the activity change, less the hit threshold is -20.4%.

Turning to `O=C(NCc1cccs1)C1CCC(CNS(=O)(=O)c2cccs2)CC1` (configuration not stated), the activity change, less the hit threshold was -28.1%.

As to `CCCNC(=O)N1CCN(S(=O)(=O)c2ccc(C)cc2)CC1`, the activity change, less the hit threshold was -17.2%.

In the case of `COC(=O)Cn1c(=NC(=O)c2sc3ccccc3c2Cl)sc2cc(S(N)(=O)=O)ccc21`, the activity change, less the hit threshold was -18.9%.

For the compound `CCOc1ccc(CCNC(=O)Nc2ccccc2C)cc1OCC`, the activity change, less the hit threshold was -14.3%.

On to `O=C(Nc1nnc(-c2ccc3c(c2)CCCC3)o1)c1ccc(Cl)cc1Cl`, for which the activity change, less the hit threshold is 30.2% (active).

Regarding `CCOC(=O)C1=C(N)Oc2cc(O)ccc2C1c1cccnc1` (configuration not stated), the activity change, less the hit threshold is -24.7%.

With `O=C(O)c1ccc(S(=O)(=O)/N=C2\C=C(Nc3ccccc3F)C(=O)c3ccccc32)cc1`, the activity change, less the hit threshold is 3.9% (active).

For `COc1ccc(S(=O)(=O)N2CCCC(C(=O)Nc3ccc(OC)c(OC)c3)C2)cc1` (configuration not stated), the activity change, less the hit threshold was -17.4%.

`C=CCn1c(=S)[nH]c2ccc(Br)cc2c1=O`: the activity change, less the hit threshold is 12.4% (active).

Turning to `COc1ccc(-n2c(SCc3ccccn3)nc3c(c2=O)SCC3)cc1OC`, the activity change, less the hit threshold is -2.7%.

For the compound `CCN(CC(=O)Nc1c(F)cccc1F)C(=O)c1ccc(Cl)c(S(=O)(=O)N2CCCCC2)c1`, the activity change, less the hit threshold was -23.2%.

As to `CC(=O)N1CCCc2cc(S(=O)(=O)NCc3ccc(C)cc3)ccc21`, the activity change, less the hit threshold is -9.9%.

Consider `COc1ccc(Cl)cc1C(=O)NNC(=S)NC(=O)/C=C/c1ccco1`, for which the activity change, less the hit threshold was -17%.

In the case of `S=C(N/N=C/c1cccc2ccccc12)Nc1cccc(Cl)c1`, the activity change, less the hit threshold was -17.2%.

For the compound `CCOC(=O)c1[nH]c(=O)[nH]c1COC(=O)c1cc2ccccc2o1`, the activity change, less the hit threshold is -20.5%.

In the case of `CCN1CCCC(CO)(Cc2ccccc2)C1` (configuration not stated), the activity change, less the hit threshold is -9.6%.

As for `CCc1nnc(NC(=O)c2c(C)nn(-c3ccccc3)c2Cl)s1`, the activity change, less the hit threshold was -4.8%.

As for `CCOc1ccc(NC(=O)CS(=O)CC(=O)NC2CCCc3ccccc32)cc1` (configuration not stated), the activity change, less the hit threshold was -13.6%.

Take `COc1cc(NC(=O)CCCOc2ccc(Cl)cc2Cl)c(C(=O)O)cc1OC`: the activity change, less the hit threshold was -18.7%.

Regarding `O=C(CCN1C(=O)/C(=C/c2cccs2)SC1=S)Nc1cccc(C(=O)O)c1`, the activity change, less the hit threshold is -22.7%.

Consider `CC1=CN2C(=N)/C(=C/c3ccc(Sc4ccc(Cl)cc4)o3)C(=O)N=C2S1`, for which the activity change, less the hit threshold was -17.8%.

Regarding `C=CCNC(=S)Nc1sc2c(c1C(=O)OCC)CC(C(C)C)OC2` (configuration not stated), the activity change, less the hit threshold was 16.9% (active).

Take `O=C(COc1ccc(Cl)cc1)N1CCN(Cc2ccc3c(c2)OCO3)CC1`: the activity change, less the hit threshold was -4.9%.

In the case of `COc1ccc2c(C(=O)CN3CCN(c4ccccc4)CC3)c[nH]c2c1`, the activity change, less the hit threshold was -21.6%.

As to `CNC(=S)N/N=C/c1cc(Br)cc(Br)c1O`, the activity change, less the hit threshold is -6.6%.

With `Cc1ccc(CNS(=O)(=O)c2cc3c4c(c2)CCN4C(=O)CC3)cc1`, the activity change, less the hit threshold was -11.7%.

For the compound `O=C(NC(=S)N(Cc1ccccc1)Cc1ccccc1)c1ccccc1F`, the activity change, less the hit threshold is 38.8% (active).

With `CC(C)CCn1c(=S)[nH]c2ncccc2c1=O`, the activity change, less the hit threshold was -3.7%.

Regarding `O=C(NC1CCCC1)C(c1ccncc1)N(C(=O)Cn1nnc(-c2ccccc2F)n1)c1cccc(F)c1` (configuration not stated), the activity change, less the hit threshold is -18%.

Take `O=C(/C=C/Nc1ccc(F)cc1)c1ccco1`: the activity change, less the hit threshold is -17.3%.

For `CCn1nnnc1SCC(=O)N1c2ccccc2Sc2ccccc21`, the activity change, less the hit threshold was -16.2%.

For the compound `CCC(C)NC(=O)Cn1nc(C(F)(F)F)c2c1CCCC2` (configuration not stated), the activity change, less the hit threshold was -23.4%.

`CCOCCOCN(C#N)c1nc(OC)nc(N(C)C)n1`: the activity change, less the hit threshold is -20.4%.

For the compound `CC(=O)N1C(=O)/C(=C2\SC(=S)N(NC(=O)c3ccc(O)cc3)C2=O)c2ccccc21`, the activity change, less the hit threshold was -12.5%.

Consider `COc1cc(-c2nnc(SCC(=O)O)n2-c2ccccc2)cc(OC)c1OC`, for which the activity change, less the hit threshold is -13.9%.

On to `CCN(c1ccccc1)S(=O)(=O)c1ccc(NC(=S)NC(=O)c2ccc(Br)o2)cc1`, for which the activity change, less the hit threshold was 0.3% (active).

With `S=c1nc(SCc2ccccc2)[nH]c2ccccc12`, the activity change, less the hit threshold was 73.5% (active).

For `CC1=C(C#N)C(Nc2cc(C)ccn2)(C(F)(F)F)C(=O)N1` (configuration not stated), the activity change, less the hit threshold is -18.4%.

For `O=C(NC(=S)Nc1ccccc1N1CCCCC1)c1cccs1`, the activity change, less the hit threshold is -23.1%.

Consider `CCCCNC(=O)COC(=O)c1ccc(NC(C)=O)cc1`, for which the activity change, less the hit threshold was -20.3%.

As to `Cc1ccc(CNC(=O)CN(C(=O)C2(C)CC(=O)N=C3C=CC=CN32)c2ccccc2F)cc1` (configuration not stated), the activity change, less the hit threshold was -10.9%.

For `C=CCn1c(=S)[nH]c2scc(-c3cccs3)c2c1=O`, the activity change, less the hit threshold was 93.7% (active).

In the case of `Cc1ccc(S(=O)(=O)n2cnc3ccccc32)c(C)c1`, the activity change, less the hit threshold was -9%.

Consider `S=C(N/N=C/c1ccccc1Cl)Nc1cccc(Cl)c1Cl`, for which the activity change, less the hit threshold was 8.6% (active).

Consider `COc1cccc(C2C3=C(N=c4s/c(=C\c5ccc(OCC(=O)O)cc5)c(=O)n42)c2ccccc2CC3)c1` (configuration not stated), for which the activity change, less the hit threshold was -38.5%.

In the case of `Cc1ccc(C(=O)CC(=O)c2ccc(C)cc2O)cc1`, the activity change, less the hit threshold is -9.3%.

Take `COc1ccc(C(=O)NN/C(C)=C/C(=O)c2ccccc2)cc1`: the activity change, less the hit threshold is -25.7%.

Regarding `CCOc1ccc2nc(/N=C/c3nc(-c4ccccc4)oc3O)sc2c1`, the activity change, less the hit threshold was -11.5%.

Take `CCCNS(=O)(=O)c1ccc(OCC(=O)Nc2ccc3c(c2)OCCO3)cc1`: the activity change, less the hit threshold was -11.5%.

For the compound `Cc1ccc(-c2nnn(CC(=O)N(CC3CCCO3)C(C(=O)NC3CCCC3)c3ccc(O)cc3)n2)o1` (configuration not stated), the activity change, less the hit threshold was -15.8%.

For `CC(C)CCn1c(SCC(=O)NC2CC2)nc2cc(Cl)ccc2c1=O`, the activity change, less the hit threshold is -8.5%.

On to `CCOC(=O)NC(=O)/C(C#N)=N\Nc1ccc(Cl)cc1`, for which the activity change, less the hit threshold was -17.6%.

Regarding `O=C(NC(=S)Nc1cccc(Cl)c1)c1cncc(Br)c1`, the activity change, less the hit threshold is -16.1%.

With `Cc1ccc(NC(=O)C2C3CCC(O3)C2C(=O)O)cc1C` (configuration not stated), the activity change, less the hit threshold was -2.7%.

In the case of `Nc1ccc2c(c1)C(=O)C(=O)c1ccccc1-2`, the activity change, less the hit threshold was -3.9%.

For `O=C(NC(=S)Nc1ccccc1Cl)c1ccco1`, the activity change, less the hit threshold is 10.4% (active).

As to `Cc1ccc(C(=O)NC(=S)N(C)C2CCCCC2)cc1Br`, the activity change, less the hit threshold was 2.9% (active).

As to `O=c1c2ccccc2nc(-c2ccccc2)n1O`, the activity change, less the hit threshold was -9.4%.

As for `Cn1c(NNC(=O)C(c2ccccc2)c2ccccc2)cc(=O)n(C)c1=O`, the activity change, less the hit threshold is -1.8%.

As for `Fc1cccc(C2NN=C(c3ccccc3)S2)c1` (configuration not stated), the activity change, less the hit threshold is -7.2%.

With `COCCn1c(=S)[nH]c2sc3c(c2c1=O)CCCC3`, the activity change, less the hit threshold is 31.9% (active).
